# High-throughput results deposited in PubChem by National Center for Advancing Translational Sciences (NCATS).
# In the library only some 21% were active in any assay of this set; here they are far more common.
# HCMV inh: inhibitors of human cytomegalovirus. HFF cells, HCMV-luciferase reporter, 72 h; stronger effect = lower value. activity change, negative = inhibition, % at 57.5 µM. actives 4.5% (n = 410,000). AID 1259415; in the data active = activity change below about -60%; inconclusive = no clear call, values can overlap the other calls; inactive = above about -39%; also: % is scaled to controls: 0 for no effect and ±100 for the full control effect
#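 After 16 h attachment at 37C, HFF cells received test compound and HCMV-luciferase (1 PFU/cell); reporter luminescence read 72 h later, data normalized against buffer-only and known inhibitor Salinomycin.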
# HCV inhibitor: blocks hepatitis C virus. Huh7.5.1 HCVcc-Cre infection, luciferase reporter, 44 h. Potency, µM (series often up to 41.8 µM), inactives show top-dose activity change, negative = inhibition, usual class: inhibitors. actives 3.4% (n = 340,000); also: potency is read from the fitted curve at half-maximal effect; % is scaled to controls: 0 for no effect and ±100 for the full control effect
#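 Infectious HCVcc-Cre (~0.5 moi) was added to cells just after compound, with cells seeded 4 h earlier at 1,000 per well. Luciferase activity after 44 h culture reported infection; substrate was incubated 15 min at room temperature before reading.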
# Pf growth 48h: P. falciparum growth inhibition at 48 hours (one generation). P. falciparum luciferase growth in erythrocytes, 48 h. Potency, µM (top dose mostly 28.7 µM), inactives show at the top dose activity change, negative = inhibition, usual class: inhibitors. actives 5.9% (n = 310,000). AID 504832; also: potency is read from the fitted curve at half-maximal effect; % is scaled to controls: 0 for no effect and ±100 for the full control effect
#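 In quantitative HTS format, infected erythrocytes bearing luciferase-reporter parasites were treated for a single generation at 37 C. Luminescence after adding detection reagent served as the growth measure.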
# Shiga inhibitor: inhibitors of Shiga toxin in Vero cells; Vero cells, Shiga toxin protein synthesis inhibition reporter; inhibition, % at 38.7 µM; actives 9.2% (n = 290,000); in the data active = inhibition mostly above about 28%, no sharp cut-off; inactive = mostly below about 43%; also: 0% is about no effect
# CHX counter: affects cycloheximide protein synthesis inhibition readout, counter-screen. max response, %. actives 12% (n = 300,000). cell reporter, cycloheximide protein synthesis inhibition counterscreen. AID 2314; in the data active = max response mostly above about 13%, no sharp cut-off; inactive = mostly below about 14%; also: read at 38.3 µM for the half of the compounds with a filed dose; 0% is about no effect
# Pf growth 96h: P. falciparum growth inhibition at 96 hour, primary screen for plastid delayed-death inhibitors | P. falciparum luciferase reporter growth, 96 h | Potency, µM (highest dose often 28.7 µM), without a hit: top-dose activity change, negative = inhibition, actives largely listed as inhibitors | actives 6.9% (n = 320,000) | AID 504834; also: potency is read from the fitted curve at half-maximal effect; % is scaled to controls: 0 for no effect and ±100 for the full control effect
#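 Infected RBCs, 2% Hct / 0.05% parasitemia final; luciferase-reporter P. falciparum; cpd 96 h, 37 C, 5% CO2; luciferase detection reagent; luminescence.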
# The depositor's hits bear a star; i = inactive; ? = inconclusive; nt = not tested or not shown; + = active, no number; ! = not confirmed by another sample. Unless noted, calls follow the shape of the dose curve; as a rule, active = well fitted inhibition curve with a large enough effect; inconclusive = small, poorly fitted or top-dose-only effect, or another doubt; inactive = no such curve, though single readings can be large or run the other way.
SMILES,HCMV inh,HCV inhibitor,Pf growth 48h,Shiga inhibitor,CHX counter,Pf growth 96h
Cc1c(C(=O)NN)nn(-c2ccc(Cl)cc2)c(=O)c1C#N,-36,14µM*,5%,-18,-16,-30%
c1ccc(-c2nc(NCC3CCCO3)c3ccccc3n2)nc1 (stereo not drawn),-97*,?,?,-18,-2,-3%
COc1ccc(-c2cncnc2-c2ccc(OC)cc2O)cc1,-64*,-26%,?,-15,-5,?
CC(=O)NC(Cc1ccccc1)Cc1ccccc1,-29,14%,7%,-5,-1,54%
Cc1ccc2occ(/C=C/C(=O)O)c(=O)c2c1,33,6%,8%,30,20,4%
Cc1ccc(NC(=O)COC(=O)c2ccc([N+](=O)[O-])s2)c(C)c1,-15,1%,5%,-14,-1,17%
CSCCC(=O)Nc1ccc(C(C)=O)cc1,187,-1%,83%,114,27*,104%
CCCCNC(=O)C1CCC(Cn2c(=O)c3sccc3n(Cc3ccccc3)c2=O)CC1 (stereo not drawn),9,nt,nt,nt,nt,nt
COc1cccc(-n2c(SCC(=O)N3CCOCC3)nc3c([nH]c4ccccc43)c2=O)c1,50,?,nt,nt,nt,nt
Nc1nc(-c2ccc(Oc3ccccc3)cc2)cs1,25,10µM*,36%,53*,39*,?
COc1ccc2c(c1OC)C(=O)N1C2SC(C)(C)[C@H]1C(=O)NC1CC1 (stereo partly drawn),31,1%,14%,-7,-4,-23%
CCc1ccc(CNc2nc3nc(C)c(Cc4ccccc4)c(=O)n3[nH]2)cc1,-2,nt,nt,nt,nt,nt
COc1ccc(-c2nc3ccccc3s2)cc1NC(=O)c1cc2ccccc2o1,50,nt,nt,nt,nt,nt
CC(C)(C)N(Cc1ccccc1)C(=O)CN1C(=O)c2ccccc2C1=O,26,7%,23%,55*,38*,37%
O=C(Cc1ccccc1)NCC(=O)N/N=C/c1ccc(Cl)cc1,?,-5%,-12%,7,-3,-9%
COc1ccccc1/C=C/C(=O)c1ccc(NC(C)=O)cc1,-102*,?,-29%,32,21*,0%
Cc1cccc(NC(=O)C2CCCN(S(=O)(=O)c3ccc4c(c3)oc(=O)n4C)C2)c1 (stereo not drawn),+!,-19%,?,0,-3,?
O=C(O)c1cc(N/N=C/C=C/c2ccccc2)ccc1Cl,128,4%,i,172*,40*,i
COc1ccc(OC)c(NC(=O)CSC2=Nc3ccccc3C3=NC(CCC(=O)NCc4ccccc4)C(=O)N23)c1 (stereo not drawn),10,nt,nt,nt,nt,nt
CC1CCCCN1C(=O)CSc1nnc(-c2cccnc2)o1 (stereo not drawn),-14,-2%,15%,15,-2,-30%
COc1ccc(NC(=O)CCN2CCN(c3ccc(F)cc3)CC2)cc1,-76*,-4%,-13%,-2,-2,45%
O=C(COC(=O)CCNS(=O)(=O)c1ccccc1)NC(=O)Cc1ccccc1,-36,2%,7%,nt,nt,7%
O=C(O)CCc1ccc(-c2ccccc2)o1,43,-18%,22%,6,15*,16%
O=C(Nc1scc(-c2ccccc2)c1C(=O)O)c1ccco1,66,7%,-15%,63*,31*,31%
Cc1csc2nc(-c3ccc(NS(=O)(=O)c4cccc(F)c4)cc3)cn12,-11,nt,nt,nt,nt,nt
SMILES,HCMV inh,HCV inhibitor,Pf growth 48h,Shiga inhibitor,CHX counter,Pf growth 96h
CCN(CC)C(=O)c1cc(-c2ccc3c(c2)OCO3)on1,150,7%,160%,77*,62*,?
CC(=O)c1ccc(N2CCC(c3cc(-c4ccc(Cl)cc4Cl)n[nH]3)CC2)c([N+](=O)[O-])c1,-60*,11µM*,?,-6,-1,?
O=C(O)C1CC(=O)n2c(nc3ccccc32)S1 (stereo not drawn),-17,21%,2%,26,1,nt
Cc1oc(-c2ccccc2F)nc1CS(=O)(=O)CC(=O)NCCCN1CCc2ccccc2C1,-28,?,?,-10,-7,8.3µM*
COc1ccc2nc(C)cc(NCc3ccc(F)cc3)c2c1,-9,-30%,?,-5,5,2.6µM*
Cc1c(-n2c(SCC(C)C)nc3ccccc3c2=O)c(=O)n(-c2ccccc2)n1C,-64*,-3%,?,9,-2,?
COCCn1nnnc1C(c1ccccn1)N1CCN(c2cccc(C)c2C)CC1 (stereo not drawn),-6,1%,?,-4,-2,?
O=C(c1ccc(S(=O)(=O)N2CCCCC2)cc1)N1CCCc2ccccc21,-16,5%,?,-6,-2,13µM*
CN(c1ccccc1C(=O)N1CCN(c2ccccc2F)CC1)S(=O)(=O)c1ccccc1,-10,9%,-29%,-4,1,10µM*
Cc1nn(-c2ccc(F)cc2)c2nc(N)c(C#N)c(-c3cccs3)c12,50,?,?,-1,-1,?
CC(=O)c1cccc(NC(=S)NC(=O)c2ccc(C)cc2Cl)c1,-13,17%,0%,90*,38*,?
Cc1nn2c(=O)cc(COC(=O)c3ccc(NC(=O)COc4ccc(Cl)cc4)cc3)nc2s1,-84*,nt,nt,nt,nt,nt
Cc1nnc(SCC(=O)Nc2ccc(O)cc2)c2ccccc12,?,4%,34%,-10,11,7%
CCOc1ccc(N(CC)S(=O)(=O)N2CCCC(C(=O)Nc3ccc(OC)c(OC)c3)C2)cc1 (stereo not drawn),-4,nt,nt,nt,nt,nt
Cc1cccc(NC(=O)c2nc[nH]c2C(=O)N2CCN(C(=O)OC(C)(C)C)CC2)c1,-15,14%,0%,nt,nt,?
CCc1ccccc1NC(=O)Cn1c(=O)n(Cc2ccco2)c(=O)c2ccccc21,3,nt,nt,nt,nt,nt
c1ccc(NCC2OCc3ccccc3CO2)cc1,?,9%,106%,98*,43*,7%
